The sample as a whole holds a higher share of hits than the screen did.
Menin MLL FP TR = displaces Texas Red mutant MLL peptide from human menin | O00255 | Menin + Texas Red MLL mutant peptide, fluorescence polarization | Potency, µM (doses to about 61.6 µM), for inactives: top-dose FP activity change, negative = inhibition, hits mostly inhibitors | 270,000 compounds, 0.23% hits | AID 1768; active means well fitted inhibition curve with a large enough effect in the polarisation, with a control signal flat, not every such curve was filed as active; inconclusive means small, poorly fitted or top-dose-only effect, or effect the other way, or a change in a side signal; inactive means no such curve, though single readings can be large or run the other way; the % refers to the polarisation; further: potency means the concentration at half of the fitted maximal effect; % of control where 0% means no effect
p53 reactivation = restores transcriptional activity of mutant p53. H1299 p53-A138V BP100-luciferase reporter, luminescence, 24 h. Potency, µM (titrated, usually from 92.2 µM), without a hit: at the highest dose activity change, positive = activation, usual class: activators. 320,000 compounds, 0.063% hits; active means well fitted activation curve with a large enough effect; inconclusive means small, poorly fitted or top-dose-only effect; inactive means no such curve, though single readings can be large or run the other way; further: potency means the concentration at half of the fitted maximal effect; % of control where 0% means no effect; nearly all actives have a fitted effect of over 45% in size
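p53-null H1299 cells stably carrying temperature-sensitive p53-A138V and a BP100-luciferase reporter were pinned with compounds (4-point, 1:5 series) and held 24 hrs at 37 deg C. Luminescence was read 10 min after detection reagent.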
Menin-MLL FL inh = displaces fluorescein MLL peptide from human menin; FP activity change, % at 61.4 µM; Fluorescence polarization, fluorescein-MLL peptide displacement from menin; 290,000 tested, under 10 active; active means well fitted curve in the direction sought with a large enough effect in the polarisation, not every such curve was filed as active; inconclusive means small, poorly fitted or top-dose-only effect, or effect the other way, or a change in a side signal; inactive means no such curve, though single readings can be large or run the other way; the % refers to the polarisation; further: % of control where 0% means no effect
CXXC DNA block = inhibitors of human MLL CXXC domain-DNA interaction | MLL-CXXC / FITC-HOXA9 DNA fluorescence polarization | Potency, µM (doses to about 115 µM), inactives show top-dose activity change, negative = inhibition, most hits filed as inhibitors | 290,000 compounds, 0.037% hits | AID 2662; active means well fitted inhibition curve with a large enough effect in the polarisation, with a control signal flat, not every such curve was filed as active; inconclusive means small, poorly fitted or top-dose-only effect, or effect the other way, or a change in a side signal; inactive means no such curve, though single readings can be large or run the other way; the % refers to the polarisation; further: potency means the concentration at half of the fitted maximal effect
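Fluorescence polarization: 7 uM MLL-CXXC (stock) preincubated 5 min with compounds, then 50 nM fluorescein-HOX-A9 DNA (stock) added; 30 min ambient. Buffer 50 mM Tris-HCl pH 7.5, 50 mM NaCl, 1 mM DTT, 0.05% BSA.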
ClpP mod = qHTS Assay for Activators of ClpP; ATP-dependent Clp protease proteolytic subunit (Bacillus subtilis (strain 168)), P80244; purified B. subtilis ClpP, FRET peptide cleavage, 20 min; Potency, µM (doses to about 57.5 µM), for the others: at the highest dose activity change, negative = active; 340,000 compounds, 1.9% hits; AID 651965, 2013; active means well fitted falling curve with a large enough effect; inconclusive means small, poorly fitted or top-dose-only effect; inactive means no such curve, though single readings can be large or run the other way; further: potency means the concentration at half of the fitted maximal effect; the source files actives as falling curves though it sought activators and does not explain the sign; nearly all actives have a fitted effect of over 65% in size
Target sequence (P80244 whole entry, looked up): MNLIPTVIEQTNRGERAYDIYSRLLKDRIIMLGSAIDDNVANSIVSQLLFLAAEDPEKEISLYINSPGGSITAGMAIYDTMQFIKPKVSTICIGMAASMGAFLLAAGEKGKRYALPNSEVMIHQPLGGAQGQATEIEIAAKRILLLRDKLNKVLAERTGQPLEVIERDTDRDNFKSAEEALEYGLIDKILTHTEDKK
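FRET quenching reversal measured ClpP activation: 10 microg/mL B. subtilis ClpP at pH 8 with the FRET-FV decapeptide, read at 430 nm after 320 nm excitation. The 20-min minus 0-min signal was scaled between DMSO/no-enzyme wells and ADEP (5.8 microM final).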
Numbers without * were called inactive; ? = inconclusive; / = not tested or not shown; [ ] = remark or other dose.

SMILES	Menin MLL FP TR	p53 reactivation	Menin-MLL FL inh	CXXC DNA block	ClpP mod
Cc1ccc(S(=O)(=O)N2CC(O)CC2C(=O)O)cc1 (stereo not given)	-1%	10%	-4	6%	35µM*
CCOCCCNC(=O)c1ccc(NC(=O)N2CCCCc3ccccc32)cc1	/	/	/	/	4%
Cc1ccc(-c2nnc(/C=C/c3ccccc3)o2)cc1	-9%	?	-1	-8%	?
COc1cccc(N2CC(O)=C(c3nc4ccccc4c(=O)[nH]3)C2=N)c1	-1%	15%	-2	-8%	25µM*
O=C(CSc1nc2ccccc2nc1Cc1ccccc1)N1CCc2ccccc21	/	/	/	/	0%
CCOC(=O)c1cc(CC)sc1NC(=O)c1ccc2c(c1)OCCO2	28%	1%	0	6%	25µM*
O=c1c2sc(-c3ccccc3)cc2nc2n1CCC2	9%	35%	3	-12%	22µM*
O=C1c2cnc3nc(SCc4ccc(Cl)cc4)nn3c2CC2c3ccccc3CCN12 (stereo not given)	-16%	-5%	5	8%	32µM*
CC(=O)Nc1cc(-c2ccc(C(=O)N3CCOCC3)cc2)cn2c(-c3ccc(C(C)=O)cc3)cnc12	/	/	/	/	-27%
Cc1ccc2cc(N)ccc2n1	2%	-1%	-7	-9%	/
Cc1ccc(-c2nc(-c3cc4cc(Cl)ccc4oc3=O)sc2C)cc1	/	/	/	/	-5%
CC1(OC(=O)C2CCCC2)C(=O)C=C2C=C(c3ccsc3)N(c3cccc(C#N)c3)C=C2C1=O (stereo not given)	?	/	14[11.7 µM]	/	/
O=C(Nc1nccs1)[C@@H]1CC=C[C@@H]2CCN(C3CC3)C(=O)[C@@H]21	/	/	/	/	-1%
COc1ccc(CN=C2Nc3ccccc3CS2)cc1	-2%	10µM*	6	0%	-3%
CCc1ccc(CN2C(=O)c3ccccc3C2C(=O)NC2CCCCCC2)cc1 (stereo not given)	/	/	/	/	0%
COc1cc(/C=N/Nc2nc(Nc3ccccc3)nc(-n3nc(C)cc3C)n2)cc(OC)c1OC	7%	?	5	5%	/
O=C(O)c1cc2cc(S(=O)(=O)O)ccc2cc1O	/	/	/	/	-3%
Cc1ccc2c(n1)sc1c(-c3ccccc3)c(C#N)c(N)nc12	-11%	-11%	1	-28%	35µM*
CCn1c(NCCCO)nc2c(c1=O)C(C)(CC)Cc1ccccc1-2 (stereo not given)	/	-5%	6	6%	-5%
Cc1ccc(S(=O)(=O)CCC(=O)OCC(=O)N(Cc2ccccc2)C(C)C)cc1	/	6%	/	/	16µM*
CCCN1CNc2c(c(=O)[nH]c(=S)n2CCc2ccccc2OC)C1	/	/	/	/	0%
O=C(Nc1ccc2c(c1)C(=O)N(CC1CCCO1)C2=O)c1cccc(Br)c1 (stereo not given)	45%	2%	4	?	32µM*
Oc1cc(NCc2cccnc2)ccc1-c1nc2ccccc2o1	?	?	1	0%	35µM*
CCCN1CNc2c(c(=O)[nH]c(=S)n2CCc2cc(C)cc(C)c2)C1	/	/	/	/	-5%
O=C1c2cccc3cccc(c23)C(=O)N1c1nncs1	2%	-5%	0	6%	16µM*
SMILES	Menin MLL FP TR	p53 reactivation	Menin-MLL FL inh	CXXC DNA block	ClpP mod
O=c1c2ccccc2nc(/C=C/c2ccc(Br)cc2)n1CCCO	8%	8%	3	21%	13%
CC(C)CO/N=C1/C[C@@H](O)[C@@H](O)[C@@H]2[C@@H]3C(=O)N(Cc4ccccc4)C(=O)[C@H]3CC[C@H]12	4%[11.7 µM]	/	1[11.7 µM]	/	/
N#Cc1nc(-c2ccc(COc3ccc(Cl)cc3)o2)oc1N1CCCCC1	/	/	/	/	28µM*
O=C(NCc1cccnc1)c1nn(-c2ccc(Cl)cc2)nc1CO	/	/	/	/	28µM*
Cc1ccc(CCNC(=O)c2ccc3c(c2)c(C)c(C)n3Cc2ccccc2)cc1	/	/	/	/	22µM*
O=c1[nH]c2cc(Cl)c(O)cc2o1	14%	/	2	/	/
COc1cccc(CNC(=O)c2cc3oc4ccccc4c3n2C)c1OC	-1%	?	3	-14%	25µM*
O=c1[nH]c(/C=C/c2ccccc2OC(F)F)nc2c1cnn2-c1ccccc1	9%	-6%	2	-2%	11µM*
Cc1nnc(SCCN2CCOCC2)c2nn(-c3ccccc3F)c(C)c12	5%	-1%	18	-6%	14µM*
COc1cccc(CSc2nc3n(n2)C(CC(C)C)C(C(=O)Nc2ccccc2OC)=C(C)N3)c1 (stereo not given)	/	/	/	/	-17%
COC(=O)[C@@]1(Cc2ccccc2)[C@H]2c3cc(C(=O)N4CCCC4)n(CC4CC4)c3C[C@H]2CN1C(=O)c1ccccc1	-20%	/	0	/	/
CN(C)C=Nc1ncc2c3ccccc3n(CCN(C)C)c2c1C#N	-16%	-4%	0	4%	?
CC(C)(C)c1cccc(S(=O)(=O)N2CCN(c3nc(-c4cccs4)nc4ccccc34)CC2)c1	/	/	/	/	4%
CCc1ccc2occ(CC(=O)Nc3c(C(=O)c4ccccc4)oc4ccccc34)c2c1	/	/	/	/	22µM*
Cn1nc(C(=O)N2CCN(c3ccc([N+](=O)[O-])cc3)CC2)c2c1-c1ccccc1S(=O)(=O)C2	25µM*	21%	0	15%	0%
COc1cccc(/C=C/C(=O)OCC(=O)Nc2cccc(S(=O)(=O)N3CCCCC3)c2)c1OC	16%	0%	2	4%	28µM*
Cc1noc(Cn2c(=O)c3cc4c(cc3n(CC(=O)Nc3ccc(C(C)C)cc3)c2=O)OCO4)n1	/	/	/	/	35µM*
CC(C)Cc1nc2oc3c(=O)[nH]cnc3c2c2c1CCC2	-4%	-1%	-1	-11%	11µM*
CCCCC(=O)Nc1cccc(-c2cn3ccccc3n2)c1	3%	30%	2	-15%	28µM*
CCOC(=O)c1oc2ccccc2c1NC(=O)CN1CCN(C)CC1	-1%	0%	1	-8%	-24%
O=C(NCc1ccccc1)c1ccc(NC(=O)N2CCSc3ncccc32)cc1	/	/	/	/	32µM*
CN(C)C(=O)Nc1ccc(Oc2ccc(Cl)cc2)cc1	4%	/	-2	/	/
COc1ccc(-c2nnc(-c3ccc(N)cc3)o2)cc1	12%	19%	0	-8%	28µM*
Cc1cc(NC(=O)N2CCC(CN3CCOCC3)CC2)ccc1Br	/	/	/	/	-2%
CCOC(=O)C1CCCN(C(=O)/C=C/c2cccc([N+](=O)[O-])c2)C1 (stereo not given)	13%	11%	3	-10%	25µM*
CC(C)(C)c1ccc(C(=O)N/N=C2\C3CN4CCN(C3)CC2(c2ccccc2)C4)cc1	-3%	-1%	0	-2%	22µM*
N#Cc1nc(-c2ccc(OCc3ccccc3Cl)cc2)oc1N1CCCCCC1	/	/	/	/	4%
CC(C)n1cc(CN2CCC(Oc3ccc(C(=O)N4CCCCC4)cc3)CC2)cn1	/	6%	/	-5%	22µM*
FC(F)(F)c1cc(-c2cccs2)nc2ncnn12	4%	2%	-2	-7%	/
COC(=O)c1[nH]c2ccc(C)cc2c1NC(=O)CN1CCc2cc(OC)c(OC)cc2C1	6%	-7%	2	13%	?

Screening data: PubChem BioAssay, National Center for Advancing Translational Sciences (NCATS)
